The source of these data is PubChem BioAssay (NCI).

Where “and” joins values, the source holds several entries; their conditions need not be identical. Equal entries are not always repeated. Compounds without any hit were thinned out: in the full panel of roughly 79,000, 15% have a hit. Calls of active or inactive are those of the source. Rule as the data show it: active = growth inhibition above about 70%; inactive = the rest.

The nature of this test: NCI Yeast Anticancer Drug Screen. Data for the sgs1 mgt1 strain (AID 161).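 Also: 0% = growth of cultures given vehicle only.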 The conditions noted are these: S. cerevisiae sgs1 mgt1 strain, active compounds read high; at 50.0 µM unless noted. The procedure, abridged: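 Compounds are added to genetically altered yeast, and growth is compared with cultures given vehicle alone to give percent inhibition.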
With `NNC(=O)CCn1[nH]c(=O)c(Cl)c(Cl)c1=O`, the growth inhibition was 19.9% (inactive).

Take `Oc1ccc(Br)cc1/C=N/c1nc2ccccc2s1.Oc1ccc(Br)cc1/C=N/c1nc2ccccc2s1.[Cu]`: the growth inhibition was 0.05% (inactive).

As for `COc1ccccc1C(=O)NCC1CCCN2CCCCC12` (stereo not given), the growth inhibition is 14.9% (inactive).

With `CCOC(=O)c1nnsc1N/N=C\c1ccc([N+](=O)[O-])cc1`, the growth inhibition was -25.7% (inactive).

Take `O=C1OC(=O)C2C3CC(C(Br)C3Br)C12` (stereo not given): the growth inhibition is 7.8% (inactive).

Turning to `Cc1ccc(/C=C/C(=O)C(C)CN(C)C)cc1C` (stereo not given), the growth inhibition was 26.1% (inactive).

In the case of `CC(C)(O)CCO`, the growth inhibition was -17.4% (inactive).

Regarding `CCOC(=O)C/C(O)=C(/C=N/C(=S)NNC(C)=O)C(=O)OCC`, the growth inhibition was -32.2% (inactive).

Take `CC1/C(=N\O)CC2C3(C)CCC2(C(C)C(=O)O)C(=O)C13` (stereo not given): the growth inhibition is 2.2% (inactive).

On to `COc1nc(NC2OC(CO)C(O)C(O)C2O)c(C(=O)CCl)c(=O)n1C` (stereo not given), for which the growth inhibition is -15.8% (inactive).

As for `C/C(=N/NC(N)=S)c1c(C)[nH]c2ccccc12`, the growth inhibition was -7.7% (inactive).

As for `O=C(Nc1ccc(O)cc1)c1ccc([N+](=O)[O-])cc1`, the growth inhibition is 3.35% (inactive).

Take `CCC(SC(CC)(CC)C(=O)O)C(N)=O` (stereo not given): the growth inhibition is -8.15% (inactive).

On to `Cc1cccc(NC(=O)Nc2ccccc2Cl)n1`, for which the growth inhibition was 24.4% (inactive).

Consider `c1ccc(N=NC2(c3ccccc3)CC(c3ccccc3)=NN(c3ccccc3)C2NNc2ccccc2)cc1` (stereo not given), for which the growth inhibition is 23.8% (inactive).

For the compound `CCCOC(=O)c1ccc(O)cc1.[Cu+2]`, the growth inhibition is -14% (inactive).

In the case of `O=C(O)c1ccccc1SSc1ccccc1C(=O)O`, the growth inhibition was -6.6% (inactive) and 3.3% (inactive).

`CN(C)CC1CCCCCC(CN(C)C)C1=O` (stereo not given): the growth inhibition is -1.85% (inactive) and 25.9% (inactive).

As for `Cc1ccc(NC(=O)c2c(Br)c(Br)c(Br)c(Br)c2C(=O)O)cc1Cl`, the growth inhibition was -8.6% (inactive).

With `O=c1[nH][nH]c2ccccc12`, the growth inhibition was 13.1% (inactive).

With `C=CCN1C(=O)CS/C1=N/NC(=O)C(O)(c1ccccc1)c1ccccc1`, the growth inhibition is 6.1% (inactive).

Regarding `O=C(O)CN(CCO)CCN(CC(=O)O)CC(=O)O.[Fe+2]`, the growth inhibition is -18.5% (inactive).

On to `O=C(O)CNC(=S)SCC(=O)O`, for which the growth inhibition was -23.1% (inactive).

Regarding `NC(=O)Nc1ccc(/C=C\c2ccnc3ccccc23)cc1`, the growth inhibition is 4.95% (inactive).

For `Cc1[nH]c(=O)cc2c1[nH]c1ccccc12`, the growth inhibition is -0.15% (inactive).

Consider `CS(=O)CCC1C(=O)OC(C(C)(C)C)N1C(=O)c1ccccc1` (stereo not given), for which the growth inhibition was 4.55% (inactive).

For the compound `O=C(Nc1cccc(I)c1)OCCCl`, the growth inhibition is 87.2% (active).

As to `O=c1n(-c2ccccc2)c(=O)n(-c2ccccc2)c(=O)n1-c1ccccc1`, the growth inhibition is -17.1% (inactive).

`CC(C)OC(=O)/C=C/CCCC1CCCCC1`: the growth inhibition was 7.95% (inactive).

As for `Oc1cc2c(cc1-c1cc3c(cc1O)OCO3)OCO2`, the growth inhibition was -5.15% (inactive).

As for `CN1OC(=O)OC(C)(c2ccccc2)C1=O` (stereo not given), the growth inhibition was -2.3% (inactive).

As to `COc1ccc(-c2nc(Sc3c([N+](=O)[O-])ncn3C)n[nH]2)cc1`, the growth inhibition is 3.7% (inactive).

As to `Cc1cc(C(=O)O)cc(C)c1N(C)C=O`, the growth inhibition was 3.15% (inactive).

In the case of `CCOC(OCC)C1(C)CC=CCC1` (stereo not given), the growth inhibition was 5.05% (inactive).

In the case of `CN(C)c1cccc2ccccc12`, the growth inhibition was 20.7% (inactive).

`CC1(CO)COC(C)(C)OC1`: the growth inhibition is 7.1% (inactive).

For the compound `COC(=O)C(CCCCCCCC(C(=O)OC)c1nc2n(c1O)C(=N)N=N2)c1nc2n(c1O)C(=N)N=N2` (stereo not given), the growth inhibition was -7.95% (inactive).

Consider `CN1C(=O)OC2OC(C)(c3ccc(S(=O)(=O)c4ccccc4)cc3)C(=O)CC21` (stereo not given), for which the growth inhibition is -10.5% (inactive).

As to `CC1(C)OC2OC3C(O)C(=O)OC3C2O1` (stereo not given), the growth inhibition was -19.2% (inactive).

For `N#Cc1cccc2c1Nc1ccccc1S2`, the growth inhibition was -10.7% (inactive).
